# TIM10 inh: inhibits growth of TIM10 yeast strain; S. cerevisiae TIM10 strain growth, BacTiter-Glo luminescence, 24 h; inhibition, % at 10 µM; hit rate 1.4% among 330,000;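 active = inhibition of 40% or more at the single tested concentration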;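 note: wild-type TIM10 isogenic control strain grown at permissive 25 °C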
# NLRP3 yeast inh: blocks the NALP3 inflammasome reconstituted in yeast; Yeast reconstituted NLRP3/ASC/caspase-1, beta-gal luminescence, 24 h; inhibition, % at 10 µM; hit rate 0.39% among 330,000; AID 2825;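 active = inhibition of 50% or more; inactive = inhibition below 50%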;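 note: plate controls were induced DMSO wells for no effect and uninduced yeast grown without galactose for full effect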
# tim10-1 inh: tim10-1 yeast growth inhibition; S. cerevisiae tim10-1 ts strain growth, BacTiter-Glo, 24 h; inhibition, % at 20 µM; hit rate 2.2% among 330,000; AID 463190;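 active = inhibition of at least 40%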;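 note: mutant grown at 25 °C; 0% = DMSO wells with yeast and 100% = wells holding no yeast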
# tim23-1 inh: growth inhibitors of tim23-1 mutant yeast | S. cerevisiae tim23-1 growth, BacTiter-Glo luminescence, 24 h | inhibition, % at 20 µM | hit rate 1.3% among 330,000;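 active = growth inhibition of the mutant yeast at or above 50%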;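 note: temperature-sensitive mutant grown at 25 °C; plate controls were DMSO-treated mutant yeast for no effect and medium wells lacking yeast for full effect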
# NALP1 inh: inhibitors of NALP1 inflammasome in yeast; S. cerevisiae NALP1/ASC/caspase-1 growth, X-gal OD620, 72 h; inhibition, % at 10 µM; hit rate 0.61% among 280,000; AID 2071; in the data active = inhibition mostly above about 24%, no sharp cut-off; inactive = mostly below about 32%
# PfHsp90 yeast 2: growth inhibition of yeast expressing Plasmodium Hsp90. S. cerevisiae expressing PfHsp90, BacTiter-Glo ATP, 48 h; yeast lacking PDR1 and PDR3 efflux regulators. inhibition, % at 9.4 µM. hit rate 0.32% among 310,000;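 active = every replicate shows inhibition above about 80%, whatever the replicate mean, limit read from the data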;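 note: 0% = DMSO neutral controls and 100% = 20 µM radicicol positive controls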
# tim10-1 confirm: tim10-1 yeast growth inhibition, confirmed | shares compounds with tim10-1 inh | AID 463213 | inhibition, % at 20 µM | S. cerevisiae tim10-1 ts strain growth, BacTiter-Glo, 24 h | hit rate 56% among 7,400;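 active = inhibition of yeast growth at or above a set limit in either of two repeat tests at 20 µM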;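 note: tim10-1 mutant grown at permissive 25 °C to find synthetic lethal compounds; 0% = DMSO yeast wells and 100% = medium wells without yeast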
# TIM10 conf: confirmation of TIM10 yeast growth inhibitors; shares compounds with TIM10 inh; S. cerevisiae tim10 strain growth, BacTiter-Glo luminescence, 24 h; inhibition, % at 10 µM; hit rate 63% among 4,600; AID 463215;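 active = inhibition of yeast growth at or above a set limit in either of two replicates at 10 µM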;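 note: this counterscreen used the strain with wild-type TIM10; 0% = yeast with DMSO and 100% = medium wells lacking yeast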
# Active calls of the source: *; / = no result shown. Hits are enriched below; roughly 4.1% of the tested compounds scored in any of these assays.
SMILES,TIM10 inh,NLRP3 yeast inh,tim10-1 inh,tim23-1 inh,NALP1 inh,PfHsp90 yeast 2,tim10-1 confirm,TIM10 conf
COc1ccc(/C=C/C(=O)NNC(=O)c2ccncc2)c(OC)c1,8.6,2.7,5.4,5.7,/,18.6,/,/
O=C(CCCN1C(=O)/C(=C/c2ccccc2Cl)SC1=S)NCCCN1CCOCC1,43.5*,1.2,44.1*,38.1,-4.4,1.2,41.1*,46.2*
O=C(Nc1cccc([N+](=O)[O-])c1)NC1CCCCCCC1,44.1*,15.6,42.7*,43.6,-1.0,21.8,36.2*,42.4*
C=CCNc1nnc(SC2CC(=O)N(c3ccc(OC)cc3)C2=O)s1 (centres undefined),40.2*,15.2,67.2*,37.1,-6.6,5.1,61.0*,45.8*
CCOC(=O)N1CCN(S(=O)(=O)c2ccc(C(=O)N(CCN(CC)CC)c3nc4ccc(C)cc4s3)cc2)CC1,40.0,7.6,48.0*,31.3,17.6,-22.8,35.0*,14.0
O=C(Cc1ccccc1)NCC(=O)N/N=C/c1ccc([N+](=O)[O-])s1,4.5,28.4,-13.0,24.6,-5.1,6.5,/,/
CC(NC(=O)/C(C#N)=C/c1ccc([N+](=O)[O-])o1)c1ccccc1 (centres undefined),61.7*,23.7,50.4*,-71.1,68.5*,-5.8,23.1,92.8*
CCOC(=O)/C(=N/Nc1ccc(Br)cc1)N1CC(C)OC(C)C1 (centres undefined),/,/,/,/,/,61.5,/,/
CCOC(=O)CNC(=O)CSc1nc2cccnc2n1C1CCCCC1,-4.3,-9.9,11.7,16.1,17.4,2.6,/,/
COCCC(=O)NC12CC3CC(CC(C3)C1)C2,-1.1,5.0,0.7,3.9,11.9,/,/,/
CC(C)(C)OC(=O)C[C@H]1C/C=C\C[C@@H](CC(=O)N[C@@H](CO)Cc2ccccc2)C(=O)N2CCC[C@@H]2COC1=O,1.8,2.1,-1.1,8.0,/,8.0,/,/
CC1CCN(C(=O)/C(=C/c2ccccc2Cl)c2ccccc2)CC1,41.5*,-7.4,41.5*,36.8,-46.5,-20.6,30.7,-26.6
O=C(Cn1cnc2ccccc2c1=O)c1ccc2ccccc2c1,7.7,37.3,-1.3,-4.9,16.4,16.1,/,/
COc1ccc(-c2cccc(C3CC=CC4C3C(=O)N(Cc3ccccc3)C4c3ccc4ccccc4c3)c2)cc1 (centres undefined),35.2,32.0,29.4,31.4,1.6,/,/,/
Brc1ccccc1OCCN1CCCC1,6.1,13.1,-0.8,-4.8,/,10.8,/,/
Cc1ccc(NC(=O)CSCC(=O)Nc2nnc(C3CC3)s2)cc1,-8.8,8.8,-9.0,-2.2,/,/,/,/
Oc1ccc(N=Nc2n[nH]c(-c3ccc(Br)cc3)n2)cc1,/,/,/,/,11.0,2.1,/,/
CC(C)c1ccc(NC(=S)NCc2cccs2)cc1,44.5*,23.8,55.8*,39.5,12.2,-35.9,36.2*,41.5*
COc1ccccc1/C=C/C(=O)c1ccc(NC(C)=O)cc1,43.7*,1.6,42.8*,33.3,32.7,2.9,24.2,-3.0
O=C(C1CC1)N1CCc2cc(S(=O)(=O)NCCC3=CCCCC3)ccc21,41.1*,22.6,50.5*,31.0,6.6,-11.2,33.7*,-0.4
Cc1nc(C)c(-c2csc(Nc3cccc(O)c3)n2)s1,48.1*,21.1,44.4*,24.0,7.4,-6.1,24.6,31.1*
Fc1cccc(NC(=S)NCc2ccccc2Cl)c1,28.7,2.0,49.6*,37.5,6.1,-23.2,43.5*,/
COc1ccc(C(=O)NN2C(=O)C3CCC(C)(C2=O)C3(C)C)cc1 (centres undefined),-0.5,-2.3,12.1,28.8,17.6,0.1,/,/
COC(=O)N[C@@H]1C[C@H]2[C@@H]3CC[C@H]4C[C@@H](OC)CC[C@]4(C)[C@H]3CC[C@]12C,8.1,37.0,14.0,28.1,/,/,/,/
CCC(c1nnnn1CCc1ccccc1)N1CCN(c2ccc(OC)cc2)CC1 (centres undefined),43.4*,-25.7,41.0*,26.2,-10.8,-11.7,13.6,23.7
SMILES,TIM10 inh,NLRP3 yeast inh,tim10-1 inh,tim23-1 inh,NALP1 inh,PfHsp90 yeast 2,tim10-1 confirm,TIM10 conf
COc1cc(C(C[N+](=O)[O-])c2c(C)cc3ccccn23)ccc1O (centres undefined),25.8,19.5,26.9,32.1,7.4,16.8,/,/
S=C(NCc1cccs1)Nc1cccc(Cl)c1,47.4*,9.3,45.3*,42.0,28.3,/,33.5*,43.2*
Cc1ccc(C(=O)Nc2ccccc2C(=O)NCc2ccccc2)cc1,47.9*,23.0,47.2*,43.7,14.7,-42.6,40.6*,3.7
CCNC(=S)N1CCN(c2ccccc2OCC)CC1,1.8,8.5,11.8,10.4,20.9,2.1,/,/
COCCNC(=O)c1c(N)n(CCC2=CCCCC2)c2nc3ccccc3nc12,24.2,-7.9,43.0*,5.1,-0.5,-11.7,12.9,/
O=[N+]([O-])c1ccc(C2=NN(CCO)C(=Nc3ccc(OC(F)(F)F)cc3)SC2)cc1,44.8*,22.7,44.7*,47.7,-3.0,-6.8,14.9,32.1*
COc1ccc(Nc2nc(-c3ccc4c(c3)NC(=O)CO4)cs2)cc1,46.2*,12.5,40.0,40.4,-0.7,-20.0,30.7*,46.3*
CCc1cc(-c2n[nH]c(=S)n2Cc2ccccc2)cs1,44.4*,23.2,42.0*,38.9,-24.1,-8.2,18.8,41.3*
COc1ccc(C/C(N)=N/OC(=O)C(c2ccccc2)c2ccccc2)cc1OC,-24.4,2.0,-0.3,-19.6,5.2,-9.0,/,/
Cc1cccc(NC(=O)CSc2nnc(CNC(=O)c3ccco3)o2)c1,3.3,-2.9,19.7,13.0,2.9,-0.3,/,/
C=CCCC(=O)N(C)CCO,-5.8,14.0,-25.5,4.4,/,4.4,/,/
CC1C/C(=N\NC(=S)NCc2ccccc2)CC(C)(C)C1 (centres undefined),54.0*,0.9,58.1*,48.1,-1.8,-0.9,47.9*,45.1*
CC(=O)c1ccc(N2CCN(CC(=O)NC(=O)NCc3ccccc3)CC2)cc1,0.4,20.4,-2.7,-1.7,/,-4.9,/,/
Cc1ccc(NC(NC(=O)c2cccs2)C(Cl)(Cl)Cl)cc1C (centres undefined),58.5*,-3.9,53.9*,30.2,16.4,-24.1,44.0*,-16.2
CC(=O)Nc1ccc(S(=O)(=O)N2CCSC2c2ccc(C)cc2)cc1 (centres undefined),41.6*,11.9,41.0*,31.5,11.7,5.0,28.2,33.6*
COc1ccc(C(=O)NCc2ccon2)cc1OC1CCN(C(C)C)CC1,13.7,9.3,2.4,7.7,23.5,5.9,/,/
